Measured values from the supplement of paper PMC12669032.

Each molecule was assayed on Eubacterium rectale (assay: growth AUC relative to DMSO control (median of replicates) (fraction); higher = more growth (less inhibition), active = hit call of the paper). Details: 20 µM; 24 h;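 active = AUC reduced over 20% with Padj below 0.05 in at least 2 of 3 replicates; inactive = otherwise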.
Outline: (§1)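 OD600 was recorded every hour for 24 h in anaerobic monocultures of gut bacteria kept at 37 °C in mGAM, seeded at OD600 0.05 and given 20 µM compound in 1% DMSO. The area under each growth curve was scaled to the plate median of solvent-only wells, or to row and column medians for the industrial chemical plate. Before this step, the minimum OD was set to 0. Reported values are medians of three biological replicates run on separate days.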

| SMILES | growth AUC |
| --- | --- |
| CC1(C)C(C=C(Cl)Cl)C1C(=O)OC(C#N)c1ccc(F)c(Oc2ccccc2)c1 (mixture of isomers) | 1.06 (inactive) |
| c1ccc2c(c1)cc1ccc3cccc4ccc2c1c34 | 0.971 (inactive) |
| CCc1cccc(C)c1N(C(=O)CCl)C(C)COC (stereo not drawn) | 1.02 (inactive) |
| CO/C=C(/C(=O)OC)c1ccccc1Oc1cc(Oc2ccccc2C#N)ncn1 | 0.948 (inactive) |
| O=C(NCCc1ncc(C(F)(F)F)cc1Cl)c1ccccc1C(F)(F)F | 0.964 (inactive) |
| CC(=O)CC(c1ccc(Cl)cc1)c1c(O)c2ccccc2oc1=O (stereo not drawn) | 0.881 (inactive) |
| CCOP(=S)(OCC)Oc1ccc(S(C)=O)cc1 (stereo not drawn) | 0.878 (inactive) |
| CCOP(=O)(NC(C)C)Oc1ccc(S(C)(=O)=O)c(C)c1 (stereo not drawn) | 1.03 (inactive) |
| Clc1cccc(C(Cl)(Cl)Cl)n1 | 1.05 (inactive) |
| COP(=O)(OC)Oc1ccc(S(C)(=O)=O)c(C)c1 | 0.795 (inactive) |
| Clc1ccc(C(c2ccc(Cl)cc2)C(Cl)(Cl)Cl)cc1 | 0.878 (inactive) |
| O=c1oc2ccccc2c(O)c1C(CC(O)c1ccc(-c2ccc(Br)cc2)cc1)c1ccccc1 (stereo not drawn) | 0.883 (inactive) |
| C[Si](Cn1cncn1)(c1ccc(F)cc1)c1ccc(F)cc1 | 0.504 (active) |
| CCCCN(CC)c1c([N+](=O)[O-])cc(C(F)(F)F)cc1[N+](=O)[O-] | 0.864 (inactive) |
| Cc1cc(Cl)ccc1OCC(=O)O | 0.984 (inactive) |
| O=C1c2ccccc2C(=O)N1SC(Cl)(Cl)Cl | 1.06 (inactive) |
| CCCCOCN(C(=O)CCl)c1c(CC)cccc1CC | 1.03 (inactive) |
| CN(C)C(CSC(N)=O)CSC(N)=O.Cl | 1.54 (inactive) |
| O=NN(CCO)CCO | 0.977 (inactive) |
| O=C(O)C(Cl)Cl | 0.977 (inactive) |

| SMILES | growth AUC |
| --- | --- |
| C1CCC(NC2CCCCC2)CC1.O=NO | 0.601 (active) |
| Oc1ccc(Cl)cc1Cc1cc(Cl)ccc1O | 0.497 (active) |
| Clc1cc(Cl)c(Cl)c(Cl)c1 | 1.05 (inactive) |
| CNC(=O)/C(=N/OC)c1ccccc1Oc1ccccc1 | 0.977 (inactive) |
| COC(=O)c1ccccc1CS(=O)(=O)NC(=O)Nc1nc(OC)cc(OC)n1 | 0.998 (inactive) |
| CNC(=O)O/N=C(\SC)C(=O)N(C)C | 1 (inactive) |
| O=[N+]([O-])c1ccc(Oc2ccc(Cl)cc2Cl)cc1 | 1.07 (inactive) |
| CCCCOC(=O)c1ccccc1C(=O)OCCCC | 1.07 (inactive) |
| O=C(NC(=O)c1c(F)cccc1F)Nc1ccc(Cl)cc1 | 1.01 (inactive) |
| COP(=S)(OC)Oc1ccc(S(C)=O)c(C)c1 (stereo not drawn) | 1.06 (inactive) |
| COP(=O)(OC)Oc1ccc(SC)c(C)c1 | 0.96 (inactive) |
| C=CC(N)=O | 0.997 (inactive) |
| CCOC(=O)Nc1cccc(OC(=O)Nc2ccccc2)c1 | 0.901 (inactive) |
| C=CCC1=C(C)C(OC(=O)[C@@H]2[C@@H](C=C(C)C)C2(C)C)CC1=O (stereo partly drawn) | 0.919 (inactive) |
| CNC(=O)Oc1cc(C)c(N(C)C)c(C)c1 | 1 (inactive) |
| CC(C)(COCc1cccc(Oc2ccccc2)c1)c1ccc(OC(F)(F)Br)cc1 | 0.903 (inactive) |
| OC(c1ccc(Cl)cc1)(c1cncnc1)c1ccccc1Cl (stereo not drawn) | 1.14 (inactive) |
| CCCSP(=O)(OCC)Oc1ccc(Br)cc1Cl (stereo not drawn) | 0.993 (inactive) |
| CCOP(=S)(OCC)SCSc1ccc(Cl)cc1 | 0.909 (inactive) |

Each molecule was assayed on Fusobacterium nucleatum subsp. animalis in the same assay as above. Details: 20 µM; 24 h.
Outline: as §1

| SMILES | growth AUC |
| --- | --- |
| CC1(C)C(C=C(Cl)Cl)C1C(=O)OC(C#N)c1ccc(F)c(Oc2ccccc2)c1 (mixture of isomers) | 0.95 (inactive) |
| c1ccc2c(c1)cc1ccc3cccc4ccc2c1c34 | 0.951 (inactive) |
| CCc1cccc(C)c1N(C(=O)CCl)C(C)COC (stereo not drawn) | 1.1 (inactive) |
| CO/C=C(/C(=O)OC)c1ccccc1Oc1cc(Oc2ccccc2C#N)ncn1 | 0.969 (inactive) |
| O=C(NCCc1ncc(C(F)(F)F)cc1Cl)c1ccccc1C(F)(F)F | 0.875 (inactive) |
| CC(=O)CC(c1ccc(Cl)cc1)c1c(O)c2ccccc2oc1=O (stereo not drawn) | 0.929 (inactive) |
| CCOP(=S)(OCC)Oc1ccc(S(C)=O)cc1 (stereo not drawn) | 0.998 (inactive) |
| CCOP(=O)(NC(C)C)Oc1ccc(S(C)(=O)=O)c(C)c1 (stereo not drawn) | 1.03 (inactive) |
| Clc1cccc(C(Cl)(Cl)Cl)n1 | 1.01 (inactive) |
| COP(=O)(OC)Oc1ccc(S(C)(=O)=O)c(C)c1 | 0.998 (inactive) |
| Clc1ccc(C(c2ccc(Cl)cc2)C(Cl)(Cl)Cl)cc1 | 0.916 (inactive) |
| O=c1oc2ccccc2c(O)c1C(CC(O)c1ccc(-c2ccc(Br)cc2)cc1)c1ccccc1 (stereo not drawn) | 0.936 (inactive) |
| C[Si](Cn1cncn1)(c1ccc(F)cc1)c1ccc(F)cc1 | 0.9 (inactive) |
| CCCCN(CC)c1c([N+](=O)[O-])cc(C(F)(F)F)cc1[N+](=O)[O-] | 1.04 (inactive) |
| Cc1cc(Cl)ccc1OCC(=O)O | 1.07 (inactive) |
| O=C1c2ccccc2C(=O)N1SC(Cl)(Cl)Cl | 1.02 (inactive) |
| CCCCOCN(C(=O)CCl)c1c(CC)cccc1CC | 1.12 (inactive) |
| CN(C)C(CSC(N)=O)CSC(N)=O.Cl | 1.15 (inactive) |
| O=NN(CCO)CCO | 1.01 (inactive) |
| O=C(O)C(Cl)Cl | 1.04 (inactive) |

| SMILES | growth AUC |
| --- | --- |
| C1CCC(NC2CCCCC2)CC1.O=NO | 1 (inactive) |
| Oc1ccc(Cl)cc1Cc1cc(Cl)ccc1O | 0.845 (inactive) |
| Clc1cc(Cl)c(Cl)c(Cl)c1 | 0.957 (inactive) |
| CNC(=O)/C(=N/OC)c1ccccc1Oc1ccccc1 | 0.968 (inactive) |
| COC(=O)c1ccccc1CS(=O)(=O)NC(=O)Nc1nc(OC)cc(OC)n1 | 0.999 (inactive) |
| CNC(=O)O/N=C(\SC)C(=O)N(C)C | 0.979 (inactive) |
| O=[N+]([O-])c1ccc(Oc2ccc(Cl)cc2Cl)cc1 | 1 (inactive) |
| CCCCOC(=O)c1ccccc1C(=O)OCCCC | 1.06 (inactive) |
| O=C(NC(=O)c1c(F)cccc1F)Nc1ccc(Cl)cc1 | 0.987 (inactive) |
| COP(=S)(OC)Oc1ccc(S(C)=O)c(C)c1 (stereo not drawn) | 1.02 (inactive) |
| COP(=O)(OC)Oc1ccc(SC)c(C)c1 | 0.986 (inactive) |
| C=CC(N)=O | 1.02 (inactive) |
| CCOC(=O)Nc1cccc(OC(=O)Nc2ccccc2)c1 | 0.894 (inactive) |
| C=CCC1=C(C)C(OC(=O)[C@@H]2[C@@H](C=C(C)C)C2(C)C)CC1=O (stereo partly drawn) | 1 (inactive) |
| CNC(=O)Oc1cc(C)c(N(C)C)c(C)c1 | 0.952 (inactive) |
| CC(C)(COCc1cccc(Oc2ccccc2)c1)c1ccc(OC(F)(F)Br)cc1 | 0.939 (inactive) |
| OC(c1ccc(Cl)cc1)(c1cncnc1)c1ccccc1Cl (stereo not drawn) | 1.01 (inactive) |
| CCCSP(=O)(OCC)Oc1ccc(Br)cc1Cl (stereo not drawn) | 1.11 (inactive) |
| CCOP(=S)(OCC)SCSc1ccc(Cl)cc1 | 1.07 (inactive) |
